Compound activity as filed in PubChem BioAssay.
Most compounds without a hit are left out; they make up all but 1.6% or so of the library.
KCNQ2 pot: enhances the rat KCNQ2 potassium channel; O88943; CHO-K1 KCNQ2, FluxOR thallium flux fluorescence; stronger effect = higher value; B-score at 10 µM; actives 0.54% (n = 310,000); AID 2239;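 active = fluorescence ratio B-score at least 3 SD of library B-scores, with initial fluorescence B-score within 3 of them, cut at about 5.3 in these data; same plate scores as AID 2156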;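 also: B-score of peak minus minimum over baseline fluorescence ratio after K+ and Tl+ stimulus; positive B-score means potentiation of KCNQ2 with more thallium influx and brighter signal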
KCNQ2 block: inhibitors of rat KCNQ2 potassium channel | O88943 | CHO-K1 KCNQ2, FluxOR thallium flux, 20 min; stronger effect = lower value | B-score at 10 µM | actives 1.1% (n = 310,000) | AID 2156;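 active = fluorescence ratio B-score at most minus 3 library SDs, with starting brightness B-score within 2 library SDs, cut at about -5.5 in these data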
* hit, by the source's call; i = inactive; / = not tested or not shown.

SMILES	KCNQ2 pot	KCNQ2 block
Cc1nn(Cc2ccc(C(=O)N3c4ccc(F)cc4CCC3C)o2)c(C)c1Br (centres undefined)	-7.6	-7.6*
CCCc1cc(C(=O)Nc2cc(OC)c(Cl)cc2OC)no1	0.12	i
O=C(OCCCOC(=O)c1cc[n+]([O-])cc1)c1cc[n+]([O-])cc1	1	i
Cc1oc(-c2ccccc2)nc1C(=O)N1CCN(c2ccc(F)cc2)CC1	/	i
O=C(COC(=O)C1(c2ccc(F)cc2)CCCC1)Nc1ncc(C(F)(F)F)cc1Cl	-7	-7*
O=C1C[C@@H](c2ccccc2)Oc2cc(O)cc(O)c21	0.64	i
Oc1ccccc1C1=NN(c2ccccc2)C(c2ccc(F)cc2)C1 (centres undefined)	2.9	i
Cc1oc(-c2ccccc2)nc1CS(=O)CC(=O)NC1CCCC1 (centres undefined)	/	i
CN(CC1CCCN(CCc2cccc(C(F)(F)F)c2)C1)C(=O)c1cc2ccccc2o1 (centres undefined)	-7	-7*
C=CCSc1nc2ccccc2c(=O)n1Cc1ccccc1	-5.7	-5.7*
COc1ccccc1OCc1nc2ccccc2[nH]1	/	i
COc1ccc(OC)c(-c2cc(C(=O)N3CCCc4ccccc43)no2)c1	/	i
Cc1ccc(S(=O)(=O)NCCSc2nnnn2-c2cc(C)ccc2C)cc1	0.86	i
O=S(=O)(Nc1ccccc1)c1ccc(NS(=O)(=O)c2c(F)cccc2F)cc1	/	i
O=C(COC(=O)C1CCC(=O)N1)Nc1ccccc1Br (centres undefined)	0.74	i
CC(=O)NC(CCCNC(=S)NC1CCCCC1)C(=O)O (centres undefined)	/	i
COc1cccc(CN(Cc2ccco2)C(c2ccc(F)cc2)c2nnnn2C(C)(C)C)c1 (centres undefined)	-6.1	-6.1*
COc1ccc(C2NC(C(=O)O)Cc3c2[nH]c2ccccc32)cc1CN1CCN(c2ccc(F)cc2)CC1 (centres undefined)	-5.7	-5.7*
CCC(C)c1ccc(OCc2ccc(C(=O)OC)o2)cc1 (centres undefined)	/	i
Cc1cc(C)cc(NS(=O)(=O)c2ccc(-c3cnc(C4CC4)o3)cc2)c1	/	i
CCOc1ccc(OCc2ccc(C(=O)N3CCc4ccccc4C3)o2)cc1	-6.1	-6.1*
CCc1nccn1CCC(=O)N1CCCC(Nc2ccc(F)cc2)C1 (centres undefined)	1.1	i
O=C(NCC1(O)CCCCC1)C1CCC(=O)N(CCc2ccccc2)C1 (centres undefined)	0.18	i
CN(C)C(=O)c1cn(-c2ccccc2)nc1-c1cccs1	0.55	i
O=C(NC1CCCC1)C(c1ccccc1)N(Cc1ccc2c(c1)OCO2)C(=O)Cc1cccs1 (centres undefined)	0.05	i
SMILES	KCNQ2 pot	KCNQ2 block
Cc1ccc2oc(C(=O)N3CCN(c4cccc(C)n4)CC3)c(C)c2c1	-8.1	-8.1*
Cc1onc(-c2c(Cl)cccc2Cl)c1NC(=O)NC1CCSC1 (centres undefined)	0.72	i
COCCNc1c2c(nc3c(-c4ccccc4)c(C)nn13)CCCC2	/	i
COc1ccccc1C1CN(c2ccc(F)cc2F)N=C1c1cccs1 (centres undefined)	-7.8	-7.8*
O=S(=O)(Nc1c(S(=O)(=O)c2ccccc2)c2nc3ccccc3nc2n1C1CCCCC1)c1ccccc1	-6.2	-6.2*
N#CC1=C(c2ccc(-c3ccccc3)cc2)COC1=O	-5.7	-5.7*
CCOC(=O)/C(=N\Nc1ccccc1)P(=O)(c1ccccc1)c1ccccc1	/	i
CCN(Cc1ccc(OC)c(COC)c1)CC1CCCN(CCc2cccc(F)c2)C1 (centres undefined)	/	i
COc1ccc(NC(=O)CC2C(=O)N(Cc3ccccc3)C(=S)N2CCN2CCOCC2)cc1 (centres undefined)	/	i
Cc1ccc(Cc2cnc(N3C(=N)SC(C)C3=O)s2)cc1 (centres undefined)	0.46	i
CCCCS(=O)(=O)/C=C\C=C/S(=O)(=O)CCCC	6.7*	i
CC(C)(O)c1ccccc1CC[C@@H](SCC1(CC(=O)O)CC1)c1cccc(/C=C/c2ccc3ccc(Cl)cc3n2)c1	-6.4	-6.4*
Cc1ccc(-c2cc(C(=O)N3CCCC(C(F)(F)F)C3)c3ccccc3n2)o1 (centres undefined)	/	i
COc1ccccc1C(=O)Nc1c(C(=O)N(CCN(C)C)Cc2ccco2)oc2ccccc12	-7	-7*
Cc1ccc(NC(=O)C(=O)NNC(=O)c2ccccc2C)cc1Cl	12*	i
CC(C)CCOP(=O)(c1ccc(N(C)C)cc1)C(O)c1c(Cl)cccc1Cl (centres undefined)	-5.6	-5.6*
CO/N=C/c1cc([N+](=O)[O-])ccc1Sc1ccc(C)cc1	-7.4	-7.4*
CCOC(=O)c1c(N)sc(-c2ccccc2)c1C	/	i
Nc1nc(SCC(=O)Nc2cccc(Oc3ccccc3)c2)n[nH]1	6.4*	i
COc1ccccc1NC(=O)CN(Cc1ccco1)C(=O)c1cccs1	/	i
Cc1cc(=O)[nH]c2ccc(Cl)cc12	0.91	i
CC(=O)Nc1ccc(S(=O)(=O)N2CCN(Cc3csc(C)n3)CC2)cc1	1.3	i
